“And” between values parts separate entries of the source, which are not always exact repeats. Identical values can stand only once. Out of some 5,500 compounds screened, about 2,000 (36%) were called active. Another 18% or so got no clear call; they are omitted. Rule as the data show it: active = normalized growth mostly below about 0.91 (no sharp cut-off); inconclusive = no clear call, values can overlap the other calls; inactive = mostly above about 0.92. The list shows a part of the results.
Assay: chemical genetic growth profiling, strain panel (AID 1159580);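 also: tested at 20 µM; growth read once vehicle control cultures reached saturation at 30 °C; 1 = growth at the plate median or of vehicle wells; lower values mean less growth of the strain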
Conditions: S. cerevisiae deletion strains, growth OD

Measured: normalized growth

O=C(Oc1cc(O)cc2c1C[C@@H](OC(=O)c1cc(O)c(O)c(O)c1)[C@@H](c1cc(O)c(O)c(O)c1)O2)c1cc(O)c(O)c(O)c1
0.115 (active) and 0.99 (inactive): locus YJL095W, strain BCK1, stronger effect = lower value
active: locus YBR229C, strain ROT2, stronger effect = lower value 0.482 | locus YCL029C, strain bik1, stronger effect = lower value 0.668 | locus YDL035C, strain GPR1, stronger effect = lower value 0.133 | locus YDL074C, strain BRE1, stronger effect = lower value 0.334 | locus YDL101C, strain DUN1, stronger effect = lower value 0.147 | locus YDL185W, strain tfp1, stronger effect = lower value 0.872 | locus YDL192W, strain arf1, stronger effect = lower value 0.638 | locus YDR101C, strain arx1, stronger effect = lower value 0.806 | locus YDR162C, strain NBP2, stronger effect = lower value 0.0879 | locus YDR318W, strain mcm21, stronger effect = lower value 0.736 | locus YDR388W, stronger effect = lower value 0.759 | locus YDR502C, strain sam2, stronger effect = lower value 0.52 | locus YEL061C, strain CIN8, stronger effect = lower value 0.438 | locus YER155C, strain BEM2, stronger effect = lower value 0.775 | locus YER167W, strain BCK2, stronger effect = lower value 0.492 | locus YGL086W, strain mad1, stronger effect = lower value 0.431 | locus YGL248W, strain PDE1, stronger effect = lower value 0.24 | locus YGR078C, strain PAC10, stronger effect = lower value 0.621 | locus YGR135W, strain pre9, stronger effect = lower value 0.62 | locus YGR252W, strain gcn5, stronger effect = lower value 0.658 | locus YHR079C, strain IRE1 (second series), stronger effect = lower value 0.79 | locus YHR129C, strain ARP1, stronger effect = lower value 0.337 | locus YHR200W, strain rpn10, stronger effect = lower value 0.661 | locus YIL066C, strain RNR3, stronger effect = lower value 0.096 | locus YIL073C, strain SPO22, stronger effect = lower value 0.241 | locus YIR030C, strain dcg1, stronger effect = lower value 0.889 | locus YJL134W, strain LCB3, stronger effect = lower value 0.551 | locus YJL187C, strain SWE1 (second series), stronger effect = lower value 0.104
inactive: locus YAL021C, strain ccr4, stronger effect = lower value 1.01 | locus YAL026C, strain drs2, stronger effect = lower value 0.988 | locus YAL030W, strain snc1, stronger effect = lower value 1.01 | locus YBL061C, strain skt5, stronger effect = lower value 1.01 | locus YBR009C, strain hhf1, stronger effect = lower value 1.01 | locus YBR021W, strain FUR4, stronger effect = lower value 1.05 | locus YBR023C, strain chs3, stronger effect = lower value 1.02 | locus YBR171W, strain sec66, stronger effect = lower value 0.994 | locus YBR231C, strain swc5, stronger effect = lower value 1.02 | locus YBR279W, strain paf1, stronger effect = lower value 1.01 | locus YCL011C, strain gbp2, stronger effect = lower value 0.979 | locus YCL016C, strain dcc1, stronger effect = lower value 1.01 | locus YCL061C, strain MRC1, stronger effect = lower value 0.983 | locus YCL069W, strain vba3, stronger effect = lower value 0.992 | locus YCR088W, strain abp1, stronger effect = lower value 0.992 | locus YDL005C, strain med2, stronger effect = lower value 1.01 | locus YDL040C, strain nat1, stronger effect = lower value 0.998 | locus YDR001C, strain nth1, stronger effect = lower value 0.986 | locus YDR069C, strain doa4, stronger effect = lower value 1 | locus YDR137W, strain rgp1, stronger effect = lower value 0.99 | locus YDR159W, strain sac3, stronger effect = lower value 1.04 | locus YDR195W, strain ref2 1 | locus YDR297W, strain sur2, stronger effect = lower value 1.02 | locus YDR334W, strain swr1, stronger effect = lower value 0.996 | locus YDR335W, strain msn5, stronger effect = lower value 1.01 | locus YDR392W, strain spt3, stronger effect = lower value 1.02 | locus YEL003W, strain gim4, stronger effect = lower value 0.983 | locus YEL037C, strain rad23, stronger effect = lower value 0.982 | locus YEL061C, strain CIN8 (second series), stronger effect = lower value 1 | locus YER015W, strain faa2, stronger effect = lower value 0.989 | locus YER016W, strain bim1, stronger effect = lower value 1.02 | locus YER110C, stronger effect = lower value 0.956 | locus YER111C, strain swi4, stronger effect = lower value 0.974 | locus YER155C, strain BEM2 (second series), stronger effect = lower value 0.975 | locus YFR010W, strain ubp6, stronger effect = lower value 0.997 | locus YGL078C, strain dbp3, stronger effect = lower value 0.99 | locus YGL167C, strain pmr1, stronger effect = lower value 1.01 | locus YGL173C, strain kem1, stronger effect = lower value 1.02 | locus YGL227W, strain vid30, stronger effect = lower value 0.994 | locus YGL240W, strain doc1, stronger effect = lower value 1.05 | locus YGL253W, strain hxk2, stronger effect = lower value 1.03 | locus YHR013C, strain ard1, stronger effect = lower value 1.02 | locus YHR027C, strain rpn1, stronger effect = lower value 1.02 | locus YHR030C, strain SLT2, stronger effect = lower value 1.01 | locus YHR079C, strain IRE1, stronger effect = lower value 1 | locus YHR094C, strain hxt1, stronger effect = lower value 0.932 | locus YHR142W, strain chs7, stronger effect = lower value 1.01 | locus YIL125W, strain kgd1, stronger effect = lower value 0.958 | locus YJL092W, strain hpr5, stronger effect = lower value 0.989 | locus YJL095W, strain BCK1 (second series), stronger effect = lower value 1.02 | locus YJL115W, strain asf1, stronger effect = lower value 1 | locus YJL129C, strain trk1, stronger effect = lower value 1.03 | locus YJL154C, strain vps35, stronger effect = lower value 0.988 | locus YJL164C, strain tpk1, stronger effect = lower value 1.01 | locus YJL166W, strain qcr8, stronger effect = lower value 1.04 | locus YJL168C, strain set2, stronger effect = lower value 0.937

— PubChem BioAssay AID1159580 (chemical genetic matrix, 2015)
